Only some compounds are listed: those with a hit (about 10% of all), similar ones and a draw of the others.
Luc counter – Counterscreen for Luciferase (Kinase-Glo TM) Inhibition; Luciferin 4-monooxygenase (Photuris pensylvanica), Q27757; Kinase-Glo luciferase, ATP luminescence, 8 min; Potency, µM (highest dose often 38.3 µM), hits mostly inhibitors; hit rate 0.28% among 200,000; active = well fitted inhibition curve with a large enough effect; inconclusive = small, poorly fitted or top-dose-only effect; also: nearly all actives have a fitted effect of over 60% in size
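Compounds were added to a substrate mix at pH 7.2 (50 mM imidazole, 10 uM ATP, within the enzyme's linear range), followed by Kinase-Glo detection reagent; luminescence was measured after 8 minutes at ambient temperature.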
PNC inhibitor – High Content Assay for Compounds that inhibit the Assembly of the Perinucleolar Compartment | PC3M PTB-GFP, PNC prevalence imaging, 16 h; stronger effect = lower value | hit rate 3.1% among 140,000 | activity change (PNC), negative = inhibition, % at 10 µM;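 active = readout at or below -70, meaning at least 70% loss of cells showing the perinucleolar compartment, a nuclear body marking cancer cells; inconclusive = readout between -30 and a set limit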
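Compounds are pinned in duplicate onto adhered PC3M cells stably expressing GFP-tagged PTB and incubated 16 h at 37 C. Cells are then fixed, nuclei stained with Hoechst, and PNC-positive cells counted.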
ALDH1A1 block – qHTS Assay for Inhibitors of Aldehyde Dehydrogenase 1 (ALDH1A1) | hit rate 7.3% among 220,000 | AID 1030, 2008 | Purified ALDH1A1, NADH fluorescence, propionaldehyde substrate | Potency, µM (top dose mostly 75.3 µM), usual class: inhibitors
Target sequence (P00352 whole entry, looked up): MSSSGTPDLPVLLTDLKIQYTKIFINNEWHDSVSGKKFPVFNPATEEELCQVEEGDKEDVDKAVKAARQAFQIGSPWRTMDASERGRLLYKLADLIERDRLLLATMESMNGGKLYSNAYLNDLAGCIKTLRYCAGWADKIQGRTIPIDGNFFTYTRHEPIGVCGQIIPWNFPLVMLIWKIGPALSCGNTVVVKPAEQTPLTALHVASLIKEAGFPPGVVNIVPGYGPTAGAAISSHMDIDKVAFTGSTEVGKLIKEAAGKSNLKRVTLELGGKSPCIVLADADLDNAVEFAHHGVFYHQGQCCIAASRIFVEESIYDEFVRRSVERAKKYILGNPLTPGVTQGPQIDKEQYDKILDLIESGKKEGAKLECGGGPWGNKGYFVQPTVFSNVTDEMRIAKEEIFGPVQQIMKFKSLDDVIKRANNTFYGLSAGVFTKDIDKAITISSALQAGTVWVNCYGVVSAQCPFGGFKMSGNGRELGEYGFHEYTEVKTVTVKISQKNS
Lamin A splicing – qHTS Assay for Modulators of Lamin A Splicing | Potency, µM (titrated, usually from 46.1 µM), actives largely listed as inhibitors | HeLa LMNA splicing GFP/RFP minigene ratio, 48 h | hit rate 0.01% among 200,000; active = well fitted inhibition curve with a large enough effect in the signal ratio, with a control signal flat, not every such curve was filed as active; inconclusive = small, poorly fitted or top-dose-only effect, or effect the other way, or a change in a side signal; the % refers to the signal ratio
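S3 HeLa cells stably expressing lamin A-EGFP splicing minigene plus DsRed2, 600 cells/well, 48 h compound exposure at 37C. Laser-scanning cytometry; analysed as GFP (500-530 nm)/RFP (575-640 nm) total intensity ratio; 0.5% DMSO vehicle.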
HPGD block – qHTS Assay for Inhibitors of HPGD (15-Hydroxyprostaglandin Dehydrogenase). purified HPGD, NADH fluorescence kinetic, PGE2 substrate. 15-hydroxyprostaglandin dehydrogenase [NAD(+)] (Homo sapiens), P15428. Potency, µM, most hits filed as inhibitors. AID 894, 2007. hit rate 4.3% among 150,000
Target sequence (P15428 whole entry, looked up): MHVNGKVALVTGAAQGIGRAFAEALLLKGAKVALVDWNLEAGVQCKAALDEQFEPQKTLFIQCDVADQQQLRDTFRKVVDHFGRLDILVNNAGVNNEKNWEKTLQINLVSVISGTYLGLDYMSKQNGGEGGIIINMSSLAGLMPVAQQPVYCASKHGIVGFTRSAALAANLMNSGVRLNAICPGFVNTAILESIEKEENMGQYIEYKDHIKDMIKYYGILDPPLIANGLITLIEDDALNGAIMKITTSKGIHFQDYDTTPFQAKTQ
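NADH formation kinetics: reaction with 30 uM PGE2 and 1 mM NAD+ (final), 20 nM enzyme, Tris-HCl pH 8 with Tween 20, after 15 min compound preincubation at room temperature. Fluorescence change, last versus first of five reads.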
Each line names hits and unclear results; the compound was inactive in the other large screens. Unless noted, calls follow the shape of the dose curve; as a rule, active = well fitted inhibition curve with a large enough effect (not every such curve was filed as active); inconclusive = small, poorly fitted or top-dose-only effect, or another doubt; inactive = no such curve, though single readings can be large or run the other way.

Cc1cc(C(C)(C)C)nc2[nH]n(-c3ccccc3)c(=O)c12	HPGD block 15.8µM
COc1ccc(Nc2ncnc3c2cnn3C)c(OC)c1	none (no result: Luc counter, PNC inhibitor, ALDH1A1 block, HPGD block)
O=C(CSc1ccc(F)cc1)N1CCC(c2nc3ccccc3s2)CC1	ALDH1A1 block 7.1µM
Cc1nc(N2CCOCC2)c2nc(-c3ccccc3)n(CCCN3CCOCC3)c2n1	ALDH1A1 block inconclusive, HPGD block inconclusive (no result: PNC inhibitor, Lamin A splicing)
COc1ccc(Oc2ncc3nc(C)c(=O)n(C[C@H]4CCCO4)c3n2)cc1	ALDH1A1 block inconclusive (no result: Luc counter, PNC inhibitor, HPGD block)
O=C(CSc1nc2ccccc2c(=O)n1Cc1ccccc1)NCc1ccco1	ALDH1A1 block inconclusive
O=C(NCC1CCCO1)c1nn2cccnc2c1Cl (stereo not drawn)	HPGD block 25.1µM
O=C(CSc1ccc(-c2ccccn2)nn1)NC1CCCCC1	none (no result: PNC inhibitor, HPGD block)
Cc1nc(N[C@@H](Cc2ccccc2)C(=O)O)c2oc3ccccc3c2n1	ALDH1A1 block 18µM
COc1ccc(OC)c2[nH]c(=O)c(CCNS(=O)(=O)c3ccccc3)cc12	PNC inhibitor inconclusive, ALDH1A1 block 7.1µM
COc1ccc(N2CC(C(=O)Nc3ccc(N4CCOCC4)cc3)CC2=O)cc1 (stereo not drawn)	PNC inhibitor -113
COc1ccccc1CC(=O)Nc1ccc2nc(Nc3cccc(Cl)c3)cc(C)c2c1	none (no result: Luc counter, PNC inhibitor, ALDH1A1 block, HPGD block)
COc1ccc(N2CC(C(=O)NCc3cccnc3)CC2=O)cc1 (stereo not drawn)	PNC inhibitor -98
CCCn1c(-c2ccc(F)cc2)nc2c(N3CCN(CCC(=O)OCC)CC3)nc(C)nc21	none (no result: PNC inhibitor, Lamin A splicing)
S=C(NCc1ccccn1)Nc1ccccc1	none
CCOC(=O)c1cc(C#N)c(=S)[nH]c1C	ALDH1A1 block 3.5µM (no result: PNC inhibitor, Lamin A splicing, HPGD block)
Cc1ccc(S(=O)(=O)Nc2cccc3cccnc23)cc1	PNC inhibitor inconclusive, ALDH1A1 block inconclusive, Lamin A splicing inconclusive
CCOC(=O)c1[nH]c2c(c1-c1ccccc1)C(=O)CC(c1ccc(OC)c(OC)c1)C2 (stereo not drawn)	ALDH1A1 block 13µM, Lamin A splicing inconclusive
CC(=O)C(C(C)=O)c1c(Cl)c(O)c(O)c2c(C(=O)c3ccccc3)coc12	Lamin A splicing inconclusive, HPGD block 3.2µM
CCN(CC)S(=O)(=O)c1cc(NC(=O)CSc2nc3c(cc2C#N)C(=O)CC(C)(C)C3)ccc1C	PNC inhibitor -96, ALDH1A1 block inconclusive, Lamin A splicing inconclusive
CCn1c(SCC(=O)Nc2sc3c(c2C(N)=O)CCC(C)C3)nnc1-c1ccco1 (stereo not drawn)	ALDH1A1 block 22µM, HPGD block inconclusive
Cc1c(Br)cc(C(=O)NCc2ccco2)c(C)c1C	PNC inhibitor inconclusive, ALDH1A1 block inconclusive, HPGD block 25.1µM
CCSc1ccccc1C(=O)NCc1ccc2c(c1)OCO2	PNC inhibitor inconclusive, ALDH1A1 block inconclusive, HPGD block 1.4µM
COc1ccc(-n2c3c(cc(C(=O)NNc4ccccc4C)c2=O)C(=O)CC(C)(C)C3)cc1	ALDH1A1 block 20µM (no result: PNC inhibitor, HPGD block)
Cc1ccccc1SCc1noc(C(=O)NC(C)C)c1C(=O)O	PNC inhibitor -90.7, ALDH1A1 block inconclusive
C=CCOC(=O)C(C(C)=O)C(NC(=O)OC)c1cccc(F)c1 (stereo not drawn)	none (no result: Luc counter, PNC inhibitor, Lamin A splicing, HPGD block)
COCCOC(=O)C1=C(C)NC2(O)c3ccccc3C(=O)C12O (stereo not drawn)	ALDH1A1 block 11µM (no result: PNC inhibitor, Lamin A splicing, HPGD block)
Cc1ccc(C(C2C(=O)CC(C)(C)CC2=O)C2C(=O)CC(C)(C)CC2=O)s1	ALDH1A1 block 7.1µM, Lamin A splicing inconclusive, HPGD block 2.8µM
Cc1cc(C=O)c(C)n1-c1ccc(N2CCOCC2)cc1	ALDH1A1 block 3.2µM, Lamin A splicing inconclusive
CC1CCN(C(=O)c2cc(N3C(=O)C4C5CCC(C5)C4C3=O)ccc2Cl)CC1 (stereo not drawn)	none (no result: PNC inhibitor, Lamin A splicing, HPGD block)
O=C(O)c1ccc(CSc2nnc(COc3ccc(Cl)cc3Cl)o2)cc1	ALDH1A1 block inconclusive, HPGD block 5µM
Cc1nc(N=Nc2cc(S(=O)(=O)O)ccc2S(=O)(=O)O)c(COP(=O)(O)O)c(C=O)c1O	HPGD block inconclusive (no result: PNC inhibitor, Lamin A splicing)
COc1ccc(CCNC(=O)c2cc3c(=O)n4cccc(C)c4nc3n2C)cc1	none (no result: Luc counter, PNC inhibitor, ALDH1A1 block, HPGD block)
Nc1ccc2cc3ccccc3cc2c1	ALDH1A1 block 2µM (no result: Luc counter, PNC inhibitor, Lamin A splicing)
CC1(C)OC2CC3C4CC(F)C5=CC(=O)C=C[C@@]5(C)[C@@]4(F)C(O)C[C@@]3(C)[C@]2(C(=O)CO)O1 (stereo partly drawn)	none (no result: PNC inhibitor, Lamin A splicing)
Cc1ccc(C(O)(C(=O)NN(C(=O)c2ccccc2)c2ccccc2)c2ccc(C)cc2)cc1	none
O=C(NC(=S)NCc1ccccc1)c1cccnc1	none (no result: PNC inhibitor, Lamin A splicing, HPGD block)
COc1cc(OC)cc(C(=O)N[C@H](C(=O)OCC(=O)Nc2sccc2C#N)C(C)C)c1	ALDH1A1 block 28µM (no result: PNC inhibitor, HPGD block)
CS(=O)(=O)Nc1c(O)ccc2c1CCCC2C1=NCCN1 (stereo not drawn)	none (no result: Luc counter, PNC inhibitor, Lamin A splicing, HPGD block)
COc1ccc(/C=C/C(=O)c2ccccc2)cc1Cn1nnc2ccccc21	ALDH1A1 block inconclusive, Lamin A splicing inconclusive, HPGD block 15.8µM
O=C(CNC1CCCCC1)N1CCc2ccccc2C1	ALDH1A1 block 11µM
O=C(c1nc2ccccc2s1)N1CCSCC1	PNC inhibitor inconclusive, HPGD block 8.9µM
Fc1cccc(NC(=S)NCCc2ccccc2)c1	ALDH1A1 block inconclusive, Lamin A splicing inconclusive
COC(=O)[C@@H]1C[C@@]2(O)[C@@H](O)[C@@H](O)[C@@H](O)C[C@H]2N1CC1CC1	none (no result: PNC inhibitor, Lamin A splicing)
COc1ccc(-c2nc3cnc(N(C)C)nc3n(CCc3ccccc3)c2=O)cc1	ALDH1A1 block inconclusive (no result: PNC inhibitor, Lamin A splicing)
C=C1c2cccc(O)c2C(O)=C2C(=O)[C@]3(O)C(O)=C(C(N)=O)C(=O)[C@@H](N(C)C)[C@@H]3[C@@H](O)[C@H]12	none (no result: Luc counter, PNC inhibitor, Lamin A splicing, HPGD block)
CCOC(=O)C1=C(C)NC2(O)c3ccccc3C(=O)C12O (stereo not drawn)	ALDH1A1 block inconclusive
C=CCn1c(SCC(=O)NC2CCCC2)nc2scc(-c3ccco3)c2c1=O	ALDH1A1 block 7.9µM, HPGD block inconclusive
CC1CN(S(=O)(=O)c2ccc(NC(=O)c3cc(-c4ccccc4O)n[nH]3)cc2)CC(C)O1 (stereo not drawn)	Lamin A splicing inconclusive, HPGD block 14µM
COc1ccc(C(=O)N2CC3(CC(c4cccc([N+](=O)[O-])c4)=NO3)C[C@H]2C(=O)NCC(N)=O)cc1 (stereo partly drawn)	ALDH1A1 block 11.2µM, HPGD block inconclusive
O=Nc1c(O)[nH]c2ccccc12.[Cu].[O-]/N=C1/C(=[OH+])Nc2ccccc21	none (no result: PNC inhibitor, Lamin A splicing)
O=C(CCN1CCc2ccccc2C1)c1ccc2c(c1)OCCO2	PNC inhibitor inconclusive, ALDH1A1 block inconclusive, Lamin A splicing inconclusive, HPGD block inconclusive
COc1ccc(NC(=S)NNC(=S)Nc2cccc(C(F)(F)F)c2)cc1	ALDH1A1 block 0.45µM (no result: Luc counter, PNC inhibitor, Lamin A splicing, HPGD block)
COc1ccccc1-n1cnc2cc(NCc3cccs3)ccc21	PNC inhibitor -81, ALDH1A1 block inconclusive, Lamin A splicing inconclusive, HPGD block inconclusive
COc1ccc(/C=N/NC(=O)c2cccnc2)cc1CSc1nc2ccccc2s1	ALDH1A1 block inconclusive, Lamin A splicing inconclusive
CCOC(=O)CC1ON(C)C(=O)N1c1ccc(Cl)cc1Cl (stereo not drawn)	ALDH1A1 block inconclusive
